KB-3-1 tox: kills parental KB-3-1 adenocarcinoma cells; KB-3-1 viability, CellTiter-Glo ATP luminescence, 72 h; Potency, µM (top dose mostly 46.1 µM), most hits filed as cytotoxic; 1.4% of 400,000 active; also: nearly all actives have a fitted effect of over 60% in size
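Cytotoxicity in the drug-sensitive parental line KB-3-1 was scored as loss of CellTiter-Glo luminescence following 72 h incubation with compound. Values come from curve fitting of normalized concentration-response data.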
MCF10A rereplic: inducers of DNA re-replication in MCF 10A breast cells | MCF 10A DNA re-replication, Hoechst nuclear intensity, 48 h | Potency, µM (top dose mostly 46.1 µM), actives largely listed as activators | 2.9% of 350,000 active | AID 624296; also: nearly all actives have a fitted effect of over 50% in size
KB-V1 MDR tox: KB-V1 MDR subline cytotoxicity; 3.4% of 400,000 active; KB-V1 MDR cells viability, CellTiter-Glo, 72 h; Potency, µM (top dose mostly 46.1 µM), actives largely listed as cytotoxic; AID 1347076; also: nearly all actives have a fitted effect of over 60% in size
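KB-V1 MDR subline cells in DMEM (phenol-red free, 10% FBS) exposed to compounds in qHTS concentration series for 72 h at 37 degrees C. Viability read by CellTiter-Glo luminescence; concentration-effect curves fitted after normalization and correction.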
SW480 rerep: induces DNA re-replication in SW480 colon adenocarcinoma cells; SW480 DNA re-replication, Hoechst DNA content imaging, 48 h; Potency, µM (titrated, usually from 46.1 µM), hits mostly activators; 1.8% of 340,000 active; AID 624297; also: nearly all actives have a fitted effect of over 55% in size
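Hoechst fluorescence of nuclei (405 nm excitation, 500-530 nm emission) measured by plate-scanning imager after 48 hr compound exposure at 37 C; re-replication scored as increased number of nuclei with elevated intensity.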
HT1080NT lethal: kills 2HG-producing HT-1080-NT fibrosarcoma cells. HT-1080-NT fibrosarcoma viability, CellTiter-Glo ATP luminescence, 48 h. Potency, µM (doses to about 46.1 µM), actives largely listed as cytotoxic. 1.6% of 360,000 active. AID 686970;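 also: NT is the 2HG producing partner of a matched IDH1 knockdown line; nearly all actives have a fitted effect of over 55% in size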
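Compounds were tested in concentration-response format on HT-1080-NT cells for 48 hours at 37 degrees C. Cell viability came from CellTiter-Glo luminescence; curves were classified by r2, response magnitude and activity.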
HT1080 IDH1KD tx: toxicity to HT-1080 IDH1 knockdown cells (counter line); 2% of 360,000 active; HT-1080 IDH1 knockdown viability, ATP luminescence, 48 h; Potency, µM (top dose mostly 46.1 µM), hits mostly cytotoxic
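% activity derives from luminescence (CellTiter-Glo), normalised to DMSO and no-cell wells. HT-1080-IDH1KD cells, 750/well, had 48 h compound exposure at 37 °C.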
Numbers stand for hits; 0 = inactive; ? = inconclusive; - = not tested or not shown. This is a sample that favours compounds with a hit; in the whole collection about 8% have one here. Calls follow the shape of the dose curve; as a rule, active = well fitted curve in the direction sought with a large enough effect; inconclusive = small, poorly fitted or top-dose-only effect, or another doubt; inactive = no such curve, though single readings can be large; an effect the other way counts as inactive or inconclusive.

SMILES | KB-3-1 tox | MCF10A rereplic | KB-V1 MDR tox | SW480 rerep | HT1080NT lethal | HT1080 IDH1KD tx
CCOC(=O)C1=C(N)n2c(s/c(=C\c3cccs3)c2=O)=C(C(=O)OCC)C1c1cccs1 (stereo not drawn) | 10µM | ? | 13µM | ? | ? | 2.6µM
Cn1c(=O)c2c(SCC(=O)N3CCCc4ccccc43)nc(C3CC3)nc2n(C)c1=O | 0 | 0 | 0 | 0 | 0 | 0
COc1ccc(CCNC(=O)COc2ccc(S(=O)(=O)NC(C)C)cc2Cl)cc1OC | 0 | ? | 0 | 0 | ? | 11µM
Nc1nc(N)c2cc(Sc3ccc4ccccc4c3)ccc2n1 | 21µM | 16µM | 0 | ? | 8.2µM | 5.8µM
COc1ccc2c(c1)O[C@@H](c1cccc(C(F)(F)F)c1)[C@H](O)C2=O | - | 0 | - | 20.6µM | - | -
O=C(NCc1ccccn1)c1cc2ccccn2n1 | 0 | 0 | 0 | 0 | 0 | 0
CC1(C)Cc2c(C#N)c(N3CCN(C(=O)c4ccccc4)CC3)nc(Cc3ccccc3)c2CO1 | ? | 0 | 18.4µM | 0 | ? | ?
Cc1onc(-c2c(F)cccc2Cl)c1C(=O)c1ccccc1O | ? | 0 | 0 | ? | ? | 26µM
CCCCn1c(N)c(N(CC(C)C)C(=O)CSCC(=O)Nc2ccc(OC)cc2)c(=O)[nH]c1=O | 0 | 0 | ? | 0 | 0 | 0
O=[N+]([O-])c1cccc(Cl)c1NCCNS(=O)(=O)c1ccccc1 | 0 | 0 | ? | 0 | 0 | 0
CCOC(=O)c1ccc(Oc2nc(NC)nc(OC)n2)cc1 | 0 | 0 | 0 | 0 | 0 | 0
Cc1ccc(-n2cc(C(=O)O)c(=O)cc2C)c(C)c1 | 0 | 0 | 0 | 0 | 0 | 0
COc1ccccc1C(CCNCc1ccc(N(C)C)cc1)c1ccc(OC(C)C)cc1 (stereo not drawn) | ? | 0 | 0 | ? | ? | ?
COc1ccc(-n2nnnc2C(c2ccnc3ccccc23)N2CCN(C/C=C/c3ccccc3)CC2)cc1 (stereo not drawn) | ? | - | 0 | - | ? | ?
CCOC(=O)c1cc2c(ccc3nc(C)c(C)c32)[nH]c1C | 0 | 15µM | 0 | 8.2µM | 0 | 0
Cc1ccc(NC(=O)C2CCCN2C(=O)Oc2ccccc2)cc1C (stereo not drawn) | 0 | 0 | 15µM | 0 | 0 | 0
O=C(Nc1ccc2c(c1)OCCO2)c1ccccn1 | 18.4µM | 0 | ? | 0 | ? | ?
CCN(CC)CCOC(=O)C(Cc1ccco1)Cc1cccc2ccccc12 (stereo not drawn) | 0 | 0 | 0 | 0 | 0 | 0
CCNC(=S)N1CCN(c2ccccn2)CC1 | 0 | 0 | 0 | 0 | 0 | 0
Cc1cccc(N2C(=O)c3cccc4c(N5CCCCC5)c([N+](=O)[O-])cc(c34)C2=O)c1C | 0 | ? | ? | 0 | 0 | 0
O=C(Nc1ccc(S(=O)(=O)N2CCOCC2)cc1)c1ccco1 | 0 | 0 | 0 | 0 | 0 | 0
CCOc1ccccc1C(=O)NC(C)c1ccc2c(c1)OCO2 (stereo not drawn) | ? | ? | 9.2µM | ? | ? | ?
Cc1c(C(=O)Nc2cccc(Cl)c2)oc2ccc(S(=O)(=O)N3CCC4(CC3)OCCO4)cc12 | ? | 5.8µM | 4.1µM | 3.7µM | 0 | 0
COc1cc(C2CC(=O)c3c([nH]c(C(=O)OC4CCCCC4)c3C)C2)cc(OC)c1OC (stereo not drawn) | ? | - | 0 | - | - | -
Cc1cc(NC(=O)CSc2nc3ccccc3c(=O)n2C2CCCC2)no1 | ? | 1.3µM | 1.3µM | 1.3µM | ? | 1.8µM
SMILES | KB-3-1 tox | MCF10A rereplic | KB-V1 MDR tox | SW480 rerep | HT1080NT lethal | HT1080 IDH1KD tx
O=C(NNc1c2ccccc2nc2ccccc12)c1ccc(O)cc1 | 0 | 0 | 0 | 0 | 0 | 0
O=C(NCC(c1ccco1)N1CCc2ccccc21)C(=O)Nc1ccccc1 (stereo not drawn) | 0 | 0 | 0 | 0 | 0 | 0
COC(=O)c1cccc(NC(=O)Nc2ccc(Cl)c(Cl)c2)c1 | 0 | ? | 15µM | 0 | ? | ?
Cc1cccc(N(CC(O)CON=C2c3ccccc3-c3ccccc32)S(C)(=O)=O)c1 (stereo not drawn) | 0 | 16.4µM | 0 | ? | ? | ?
CCOc1ccc2c(c1)OC(c1ccc(OC)cc1)(C(F)(F)F)NC2=O (stereo not drawn) | 5.2µM | 2.3µM | 5.2µM | 5.2µM | ? | 4.6µM
CC(C)(C)Sc1ccc(/C=N/O)cc1[N+](=O)[O-] | 0 | 0 | 23µM | 0 | 0 | 0
CCN(CC)c1ccc(NC(=O)c2ccco2)cc1 | 0 | 0 | ? | 0 | 0 | 0
CC1(C)NC(=O)N(CC(=O)OCC(=O)c2ccc(F)cc2)C1=O | 0 | 0 | 0 | 0 | 0 | 0
NC(=S)N/N=C1\CCSc2ccc(Cl)cc21 | 0 | 0 | ? | 18.4µM | 0 | 0
O=C(Nc1ccn(-c2ccccc2)n1)c1ccc(Cl)cc1 | 0 | ? | 18.4µM | 0 | 0 | 0
COCCCNc1nc2c(-c3ccc(Cl)cc3)nnn2c2ccccc12 | 0 | ? | 0 | 0 | 0 | 0
CCc1ccc(-c2nc(CS(=O)CC(=O)NC3CC3)c(C)o2)cc1 (stereo not drawn) | 0 | 0 | 0 | 0 | 0 | 0
CC1=C(C(=O)N(C)Cc2ccccc2)C2(CCC(C)CC2)OC1=O (stereo not drawn) | 0 | 0 | 0 | 0 | 0 | 0
COc1cccc(NC(=O)CN(C)CC(=O)Nc2ccc(Br)cc2)c1 | 0 | 0 | ? | 0 | 0 | 0
CCOc1cc(CNCc2ccccc2)ccc1OCC(=O)NC1CCCCC1 | - | 0 | - | ? | 0 | 0
O=C(NCCc1ccc(F)cc1)c1ccc(Cl)c(S(=O)(=O)N2CCOCC2)c1 | 0 | 0 | 0 | 0 | 0 | 0
Cc1cc(=O)oc2c(O)c(O)ccc12 | 0 | 0 | ? | 0 | 0 | ?
Cc1ccc(N2C(=O)C3C4C=CC(CNC(=S)Nc5ccc(Cl)cc5)(O4)C3C2=O)cc1 (stereo not drawn) | ? | ? | 8.2µM | 0 | 0 | 0
CCc1ccc(S(=O)(=O)Nc2c(C)n(C)n(-c3ccccc3)c2=O)cc1 | 0 | 0 | 0 | 0 | 0 | 0
CC(=O)Nc1ccc(NC(=O)C2(C)Cc3c(-c4cccc(NC(C)=O)c4)ccnc3O2)cc1 (stereo not drawn) | 0 | - | 0 | - | 0 | 0
CCOC(=O)c1cnc(-n2nc(C)cc2C)nc1NC | 0 | 0 | ? | ? | 7.08µM | ?
COc1ccc(CNS(=O)(=O)NCc2ccc(OC)c(OC)c2)cc1OC | 0 | 0 | 0 | 0 | 0 | 0
O=C(Nc1ccc(N2CCOCC2)nc1)c1ccc(C(F)(F)F)cc1 | ? | 0 | 8.2µM | 0 | 0 | 0

From PubChem
